Assay [1] addresses Rap guanine nucleotide exchange factor 3 (Homo sapiens) (UniProt O95398). As to the kind of experiment: Confirmatory qHTS for agonist of cAMP-regulated guanine nucleotide exchange factor 3 (EPAC1) (AID 1645881). Also: nearly all actives have a fitted effect of over 75% in size. Also: potency is read from the fitted curve at half-maximal effect.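 As to activation: EPAC1 catalysed release of BODIPY-GDP from Rap1B seen as fluorescence loss; 100% = effect of cAMP agonist control.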
The target is the same in assay [2]. As to the kind of experiment: Counterscreen qHTS for antagonist of cAMP-regulated guanine nucleotide exchange factor 3 (EPAC1) (AID 1645888).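 Also: fluorescence loss as bound BODIPY-GDP is released from Rap1B; % of control where 0% means no effect.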 Put shortly: (§1)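 Rap1B–BODIPY-GDP (250 nM) with 50 uM GDP; compounds pin-transferred to 9.74 nM–152 uM final (activator) or from 7.32 nM upwards (inhibitor). Fluorescence Ex/Em 480/540 nm read at 5 and 30 min, then after adding cAMP or buffer, at room temperature.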

In assay [3] the target is Rap guanine nucleotide exchange factor 4 (Homo sapiens) (UniProt Q8WZA2). Briefly: Confirmatory qHTS for antagonist of cAMP-regulated guanine nucleotide exchange factor 4 (EPAC2) (AID 1645885). Also: % is scaled to controls: 0 for no effect and ±100 for the full control effect; nearly all actives have a fitted effect of over 25% in size.
Sequence of Rap guanine nucleotide exchange factor 4 (Homo sapiens) (Q8WZA2 whole entry, looked up): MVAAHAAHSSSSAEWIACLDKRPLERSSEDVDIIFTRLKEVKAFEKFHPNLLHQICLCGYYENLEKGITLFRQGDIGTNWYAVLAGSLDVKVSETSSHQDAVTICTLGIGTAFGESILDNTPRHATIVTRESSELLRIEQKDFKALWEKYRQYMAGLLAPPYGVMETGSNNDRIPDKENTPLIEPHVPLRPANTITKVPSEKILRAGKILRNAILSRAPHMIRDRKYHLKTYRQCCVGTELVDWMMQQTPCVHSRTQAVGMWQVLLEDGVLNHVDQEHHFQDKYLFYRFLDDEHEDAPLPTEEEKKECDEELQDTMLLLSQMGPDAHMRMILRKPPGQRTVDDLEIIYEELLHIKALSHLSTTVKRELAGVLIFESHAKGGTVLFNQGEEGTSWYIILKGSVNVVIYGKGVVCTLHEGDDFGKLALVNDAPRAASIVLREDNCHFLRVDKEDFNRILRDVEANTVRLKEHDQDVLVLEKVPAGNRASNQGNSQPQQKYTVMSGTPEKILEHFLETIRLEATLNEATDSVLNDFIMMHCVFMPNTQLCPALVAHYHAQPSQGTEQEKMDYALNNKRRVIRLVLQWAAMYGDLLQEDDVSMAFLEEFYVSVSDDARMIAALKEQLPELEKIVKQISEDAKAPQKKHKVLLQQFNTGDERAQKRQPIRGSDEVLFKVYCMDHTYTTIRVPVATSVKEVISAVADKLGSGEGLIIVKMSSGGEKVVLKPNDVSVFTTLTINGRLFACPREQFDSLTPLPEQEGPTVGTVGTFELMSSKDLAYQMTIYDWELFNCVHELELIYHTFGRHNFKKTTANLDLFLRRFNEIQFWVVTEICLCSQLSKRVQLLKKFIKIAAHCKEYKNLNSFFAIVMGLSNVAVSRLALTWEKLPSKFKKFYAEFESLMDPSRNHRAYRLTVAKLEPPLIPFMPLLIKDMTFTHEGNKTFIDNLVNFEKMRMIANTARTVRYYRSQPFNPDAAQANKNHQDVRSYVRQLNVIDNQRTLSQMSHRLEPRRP
Assay [4] deals with Rap guanine nucleotide exchange factor 3 (Homo sapiens) (UniProt O95398). As to the kind of experiment: Counterscreen qHTS for agonist of cAMP-regulated guanine nucleotide exchange factor 3 (EPAC1) (AID 1645889). Also: nearly all actives have a fitted effect of over 40% in size. Also: potency is read from the fitted curve at half-maximal effect. As to activation: % of control where 0% means no effect. The method, boiled down:
as §1

The results in this text go back to PubChem BioAssay (NCATS).

Records with an inconclusive call do not appear. Unmarked numbers belong to inactive results. Calls of active or inactive are those of the source. Calls follow the shape of the dose curve; as a rule, active = well fitted curve in the direction sought with a large enough effect; inconclusive = small, poorly fitted or top-dose-only effect, or another doubt; inactive = no such curve, though single readings can be large; an effect the other way counts as inactive or inconclusive.

Sequence of Rap guanine nucleotide exchange factor 3 (Homo sapiens) (O95398 whole entry, looked up): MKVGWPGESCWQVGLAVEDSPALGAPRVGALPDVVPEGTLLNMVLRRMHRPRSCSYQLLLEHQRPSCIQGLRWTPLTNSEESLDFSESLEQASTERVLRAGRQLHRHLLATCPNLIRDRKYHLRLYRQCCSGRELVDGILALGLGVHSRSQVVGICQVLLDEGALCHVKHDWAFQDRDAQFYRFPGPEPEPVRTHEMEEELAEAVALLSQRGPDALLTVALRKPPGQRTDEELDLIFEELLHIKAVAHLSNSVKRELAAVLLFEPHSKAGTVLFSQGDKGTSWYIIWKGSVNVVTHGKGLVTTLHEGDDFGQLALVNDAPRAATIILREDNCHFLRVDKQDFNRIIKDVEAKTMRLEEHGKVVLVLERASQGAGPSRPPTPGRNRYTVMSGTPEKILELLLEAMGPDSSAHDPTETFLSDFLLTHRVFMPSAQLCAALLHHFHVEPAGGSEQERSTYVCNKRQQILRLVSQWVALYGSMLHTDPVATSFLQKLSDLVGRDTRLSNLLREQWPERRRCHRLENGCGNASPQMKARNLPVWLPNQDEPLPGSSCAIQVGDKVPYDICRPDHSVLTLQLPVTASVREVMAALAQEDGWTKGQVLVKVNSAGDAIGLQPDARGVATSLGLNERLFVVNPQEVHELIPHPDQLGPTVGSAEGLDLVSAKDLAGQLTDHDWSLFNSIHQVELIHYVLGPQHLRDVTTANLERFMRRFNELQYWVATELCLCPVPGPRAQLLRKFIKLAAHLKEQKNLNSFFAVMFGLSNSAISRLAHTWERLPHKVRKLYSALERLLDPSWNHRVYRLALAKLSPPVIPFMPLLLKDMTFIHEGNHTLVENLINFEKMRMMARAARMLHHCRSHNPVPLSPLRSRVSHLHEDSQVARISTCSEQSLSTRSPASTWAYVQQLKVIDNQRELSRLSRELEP

Turning to `COc1ccc(C(=O)/C=C/c2ccccc2)c(OC)c1`, the Potency result in assay [1] and in assay [2] was “inactive” each time.

With `Cc1cccc(Oc2ccccc2NC(=O)C2=COCCO2)c1`, the Potency result in assay [1] and in assay [2] was “inactive” each time.

In the case of `COc1ccc(C(=O)Oc2ccc(/C=N/Nc3ccc(Cl)c(C(=O)O)c3)cc2OC)cc1`, the Potency result in assay [1] and in assay [2] was “inactive” throughout.

Turning to `CC1CCCN(C2(O)C(=O)Nc3ccc(Br)cc32)C1` (centres undefined), the Potency entry in assay [1] and in assay [2] was “inactive” in each case.

On to `O=C(/C=C/c1ccco1)Oc1cc(Br)cc(/C=N/NC(=O)c2ccccc2O)c1`, for which the Potency entry in assay [1] and in assay [2] was “inactive” each time.

As for `Cc1ccc(CNC(=O)c2cccc3c2C(=O)c2ccc(N4CCCCC4)cc2S3(=O)=O)cc1`, the Potency in assay [1] and in assay [4] was 11.2 µM (active) throughout. For the same molecule, the Potency entry in assay [3] was “inactive”. For the same molecule, the activity change, negative = inhibition in assay [2] is -7.83% [at 30.8 µM].

As to `Cc1ccc(N2CC(NC(=O)C(=O)c3c[nH]c4ccccc34)CC2=O)cc1C` (centres undefined), the Potency result in assay [1] and in assay [2] was “inactive” each time.

For `COC(=O)c1ccc2nc(-c3ccc(Cl)cc3)c(Cc3cccc(F)c3)n2c1`, the Potency entry in assay [1] and in assay [2] was “inactive” each time.

In the case of `COc1ccc(OC)c(NC(=O)CSc2ncnc3sc(C)cc23)c1`, the Potency result in assay [1], in assay [3], in assay [2] and in assay [4] was “inactive” throughout.

With `O=C(Nc1ccc(F)cc1)c1cccc(N2C(=O)C3C4C=CC(C5CC45)C3C2=O)c1` (centres undefined), the Potency entry in assay [1] and in assay [2] was “inactive” throughout.

`CCC(C(=O)c1ccc2ncccc2c1)c1ccccc1` (centres undefined): the Potency result in assay [1], in assay [2] and in assay [4] was “inactive” each time.

For `COC(=O)C1=C(C)N(Cc2ccco2)C(=O)N[C@H]1c1cccc(C(F)(F)F)c1`, the Potency result in assay [1] and in assay [4] was “inactive” in each case.

For `COC(=O)c1ccc2nc(-c3ccco3)c(Cc3cccc(F)c3)n2c1`, the Potency result in assay [1], in assay [2] and in assay [4] was “inactive” throughout.

As for `Cc1ccc(N(Cc2ccc([N+](=O)[O-])cc2)C(=O)c2ccco2)cc1C`, the Potency result in assay [1], in assay [2] and in assay [4] was “inactive” each time.

Turning to `COc1ccc(C(=O)c2oc3ccc(OC)cc3c2N)cc1`, the Potency entry in assay [1], in assay [2] and in assay [4] was “inactive” throughout.

As for `COC(=O)c1ccc2nc(-c3ccc(Cl)cc3)c(Cc3ccccc3OC)n2c1`, the Potency result in assay [1], in assay [2] and in assay [4] was “inactive” throughout.

Take `O=C1[C@H]2CCC=C[C@H]2[C@H](c2ccccc2Br)N1Cc1ccccc1`: the Potency result in assay [1], in assay [2] and in assay [4] was “inactive” throughout.

In the case of `CC(=O)N(CCC(Cc1ccccc1)c1ccco1)Cc1ccco1` (centres undefined), the Potency result in assay [1] was “inactive”. Further, the activity change, negative = inhibition in assay [2] was -6.33% [at 30.8 µM]. Further, the activation in assay [4] was 32.1% [at 30.8 µM].

As for `COc1ccccc1CNC(=O)C1(C)CCN1Cc1ccc2ccccc2c1` (centres undefined), the Potency entry in assay [1], in assay [2] and in assay [4] was “inactive” in each case.

Turning to `CCOc1ccc(N(Cc2ccc(OC)cc2)C(=O)c2ccco2)cc1`, the Potency entry in assay [1] and in assay [4] was “inactive” each time.

In the case of `COC(=O)c1ccc2nc(C3CCCCC3)c(Cc3ccccc3C(F)(F)F)n2c1`, the Potency entry in assay [1], in assay [2] and in assay [4] was “inactive” in each case.

In the case of `COc1ccc(CN2C(=O)c3cccnc3C2O)cc1` (centres undefined), the Potency entry in assay [1], in assay [2] and in assay [4] was “inactive” each time.

In the case of `CCOC(=O)C1=C(C)N(C)C(C)=C(C(=O)OCC)C1c1ccc(Cl)cc1`, the Potency entry in assay [1], in assay [2] and in assay [4] was “inactive” in each case.

`CCOC(=O)C1=C(c2ccccc2)c2ccccc2OC1C(=O)OCC` (centres undefined): the Potency result in assay [1] is “inactive”. The activity change, negative = inhibition in assay [2] is -22.2% [at 30.8 µM]. In addition, the activation in assay [4] is 24.5% [at 30.8 µM].

With `COc1ccc(NC(=O)c2cc(-c3cc(Cl)ccc3C)n[nH]2)cn1`, the Potency entry in assay [1] and in assay [2] was “inactive” throughout.

Turning to `COC(=O)C1=CN(c2c(C)cc(C)cc2C)C(N)=C(C#N)C1c1ccccc1` (centres undefined), the Potency result in assay [1] and in assay [2] was “inactive” in each case.

For the molecule `CCC(=O)N(CCC(Cc1ccccc1)c1ccco1)Cc1ccco1` (centres undefined), the Potency result in assay [1], in assay [2] and in assay [4] was “inactive” throughout.

In the case of `Cc1nc2ccccc2c(C)c1C(=O)c1ccccc1`, the Potency result in assay [1] is “inactive”. In addition, the activation in assay [4] was -2.6% [at 30.8 µM].

On to `Cc1ccc2nc(-c3ccccc3)c(Cc3cccc(Cl)c3)n2c1`, for which the Potency result in assay [1] and in assay [2] was “inactive” in each case.

As to `COC(=O)c1ccc2nc(-c3ccc(Cl)cc3)c(Cc3ccsc3)n2c1`, the Potency entry in assay [1], in assay [2] and in assay [4] was “inactive” throughout.

Turning to `C/[N+]([O-])=C/c1c(OCc2ccccc2)ccc2ccccc12`, the Potency result in assay [1], in assay [2] and in assay [4] was “inactive” in each case.

On to `Cc1ccccc1C1CC(=O)c2ccccc2C1C` (centres undefined), for which the Potency entry in assay [1], in assay [2] and in assay [4] was “inactive” throughout.

For the molecule `COc1ccc(CN(C(=O)c2ccco2)c2ccc(C)c(C)c2)cc1`, in assay [1], the Potency entry was “inactive”. In addition, in assay [2], the activity change, negative = inhibition is -23% [at 30.8 µM]. In assay [4], the activation is 12.3% [at 30.8 µM].

Take `COc1ccccc1C1CC(=O)Oc2cc(C)c(Br)c(C)c21` (centres undefined): the Potency result in assay [1] and in assay [2] was “inactive” throughout.
